Reference: PubChem BioAssay (NCI)
Compounds without any hit were thinned out: in the full panel of roughly 83,000, 20% have a hit.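 Single-concentration screen, 48 h exposure, 96-well plates. Endpoint: percent growth. Below 10 = active.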 A number with no mark means an inactive call. Activity calls are given as the source filed them.

Legend:
Experiment in all cases: NCI-60 one-dose screen, 48 h (100 = growth as untreated, 0 = no growth, -100 = all killed)
SR leukemia = conditions: 10 µM unless noted
RPMI-8226 leukemia = conditions: 10 µM
OVCAR-8 ovarian = conditions: 10 µM unless noted
OVCAR-5 ovarian = conditions: 10 µM unless noted
OVCAR-4 ovarian = conditions: 10 µM unless noted
SK-OV-3 ovarian = conditions: 10 µM
IGROV1 ovarian = conditions: 10 µM unless noted
OVCAR-3 ovarian = conditions: 10 µM unless noted
HS 578T breast = conditions: 10 µM unless noted
NCI/ADR-RES ovarian = conditions: 10 µM unless noted
T-47D breast = conditions: 10 µM
BT-549 breast = conditions: 10 µM unless noted
MDA-MB-435 melanoma = conditions: 10 µM unless noted
SW-620 colon = conditions: 10 µM unless noted
MCF7 breast = conditions: 10 µM unless noted
HCT-116 colon = conditions: 10 µM unless noted
HCC-2998 colon = conditions: 10 µM unless noted
KM12 colon = conditions: 10 µM unless noted

| Structure (SMILES) | growth (SR leukemia) | growth (RPMI-8226 leukemia) | growth (OVCAR-8 ovarian) | growth (OVCAR-5 ovarian) | growth (OVCAR-4 ovarian) | growth (SK-OV-3 ovarian) | growth (IGROV1 ovarian) | growth (OVCAR-3 ovarian) | growth (HS 578T breast) | growth (NCI/ADR-RES ovarian) | growth (T-47D breast) | growth (BT-549 breast) | growth (MDA-MB-435 melanoma) | growth (SW-620 colon) | growth (MCF7 breast) | growth (HCT-116 colon) | growth (HCC-2998 colon) | growth (KM12 colon) |
| --- | --- | --- | --- | --- | --- | --- | --- | --- | --- | --- | --- | --- | --- | --- | --- | --- | --- | --- |
| CC(C)N1CCN(c2ccc(OC[C@H]3CO[C@](Cn4cncn4)(c4ccc(Cl)cc4Cl)O3)cc2)CC1 | 58.1% | 88.7% | 100% | 85.1% | 99.2% | 94% | 104% | 102% | 84% | 88.1% | 105% | 84.4% | 69.7% | 98.4% | 95% | 77.7% | 104% | 95.4% |
| COc1cc(CNCCN2C(=O)c3ccc4c5c(ccc(c35)C2=O)C(=O)N(CCNCc2cc(OC)c(OC)c(OC)c2)C4=O)cc(OC)c1OC | 0.859% (active) | -25.5% (active) | -47.3% (active) | -78.7% (active) | -70.9% (active) | -96.9% (active) | -53.5% (active) | -99.1% (active) | -60.7% (active) | -20.2% (active) | -56.2% (active) | -93.8% (active) | -63.4% (active) | -87.3% (active) | -59.4% (active) | -99.7% (active) | -100% (active) | -92.5% (active) |
| Fc1ccccc1Nc1ccc2nnc(-c3ccncc3)n2n1 | 89.4% | 95.4% | 103% | 97.3% | 107% | 107% | 105% | 108% | 105% | 99.2% | 85.3% | 101% | 106% | 106% | 94.7% | 99.5% | 107% | 112% |
| CC1SC(c2cccc(Oc3ccccc3)c2)N(CCc2cccs2)C1=O (stereo not given) | -2.19% (active) | -13.5% (active) | 0% (active) | -13.9% (active) | 8.45% (active) | -8.94% (active) | -23.6% (active) | -98.1% (active) | -44.8% (active) | -28% (active) | 0.211% (active) | -69.2% (active) | -43.1% (active) | -3.96% (active) | -0.665% (active) | -85.6% (active) | -32.9% (active) | – |
| CSc1ccc(OC(C)=O)cc1C | 95.7% | 101% | 100% | 99.4% | 99.6% | 95% | 103% | 106% | 103% | 103% | 90.6% | 98% | 91.3% | 105% | 100% | 101% | 102% | 101% |
| COc1ccc2c(c1)c(=O)oc1c(C)c(OCC(C)=O)ccc12 | 116% | 92.6% | 96.3% | 86.9% | 93.6% | 110% | 111% | 109% | 33.6% | 97.6% | 104% | 102% | 89.4% | 101% | 101% | 104% | 98.1% | 96.6% |
| COc1ccc(-c2nc3sc(C)cn3c2/C=C/C(=O)c2cc(OC)c(OC)c(OC)c2)cc1 | 48.5% | 31.5% | 35.7% | 113% | 47.8% | 66.4% | 67.1% | 41.7% | 37.3% | 21.8% | 50.3% | 59.9% | 20.9% | 64.3% | 46.7% | 42.1% | 69.3% | 29.3% |
| O=C1C(N2CCOCC2)=Cc2cccc3cccc1c23 | 40.8% | 105% | 96.1% | 103% | 90.5% | 95.8% | 112% | 101% | 86.1% | 99.8% | 86.6% | 109% | 102% | 98.3% | 66.2% | 94.7% | – | – |
| O=C1NC(=O)C2(CCCC2C(=O)O)N1 (stereo not given) | 90.4% | 103% | 100% | 110% | 99.4% | 119% | 131% | 120% | 115% | 100% | 106% | 102% | 105% | 108% | 96.2% | 98.4% | 100% | – |
| COC(=O)C1C2CC3c4[nH]c5cc(OC)ccc5c4CCN3CC2CC(OC2CCCCO2)C1OC (stereo not given) | 88.5% | 87.5% | 96.2% | 105% | 93.6% | 101% | 114% | 107% | 96.2% | 95.4% | 108% | 97.2% | 101% | 100% | 95.8% | 103% | – | – |
| COc1ncc(F)c(OC)n1 | 94% | 101% | 97.3% | 97.9% | 90% | 97.8% | 103% | 114% | 118% | 105% | 104% | 108% | 106% | 107% | 96.6% | 101% | 110% | 105% |
| CC(C)(C)[Si](C)(C)OC1[C@@H](COC(N)=O)O[C@@H](n2cnc3c(N)ncnc32)[C@H]1O[Si](C)(C)C(C)(C)C (stereo not given in full) | -31.8% (active) | 21.6% | 84.9% | 99.2% | 96.2% | 91.7% | 113% | 75.6% | 88.5% | 87.4% | 84.4% | 106% | 74.6% | 100% | 78.6% | 90.1% | 107% | 76% |
| Cn1c(=O)c(S(=O)(=O)c2ccccc2)cc2ccc3c(cnn3-c3ccc(Cl)cc3)c21 | 79% | 75.9% | 60.9% | 94.3% | 39.1% | 69.7% | 96% | 94.5% | 69.3% | 81.5% | 50.5% | 66.1% | 80.8% | 90.5% | 99.8% | 63.5% | 93.4% | 89.3% |
| COC1(OC)C2(Cl)C=C(c3ccccc3)C1(Cl)C(Cl)=C2Cl (stereo not given) | 83.9% | 92.4% | 93.8% | 101% | 88.6% | 90.3% | 90% | 107% | 116% | 98.9% | 95.6% | 88.2% | 95.7% | 115% | 99.2% | 79.3% | 99.8% | – |
| Cn1cc(C(=O)NCCC(=N)N)cc1NC(=O)CN=C(N)N | 104% | 110% | 106% | 88.9% | 105% | 110% | 106% | 112% | 92.4% | 94.2% | 110% | 99.9% | 111% | 106% | 111% | 92.6% | 88.6% | 104% |
| Cc1nc2cc(Nc3nc(N4CCCCC4)nc(N4CCOCC4)n3)ccc2n1Cc1ccccc1 | 25.2% | 17.7% | 27.6% | 55.8% | -63.9% (active) | 39.8% | 47% | -3.53% (active) | 34.6% | 27% | -8% (active) | 63.2% | 52.8% | 44.1% | 65.5% | -49.9% (active) | 94.3% | – |
